Assay results as given in publication PMC7862700, “An all-to-all approach to the identification of sequence-specific readers for epigenetic DNA modifications on cytosine”.

Experiments:
Assay in all cases: DAPPL (digital affinity profiling via proximity ligation, sequencing); 10 mM Tris-HCl pH 7.5, 50 mM NaCl, 1 mM DTT, 4% glycerol, room temperature, 30 min; GST-TFs on glutathione beads, 16-mer random dsDNA library, 0.1% formaldehyde crosslink after washing; high values mean tight binding
FEV = target: T1, FEV (Homo sapiens, UniProt Q99581 1-238); settings: protein: recombinant; tags: N-terminal GST; dsDNA, one strand shown
T1 sequence: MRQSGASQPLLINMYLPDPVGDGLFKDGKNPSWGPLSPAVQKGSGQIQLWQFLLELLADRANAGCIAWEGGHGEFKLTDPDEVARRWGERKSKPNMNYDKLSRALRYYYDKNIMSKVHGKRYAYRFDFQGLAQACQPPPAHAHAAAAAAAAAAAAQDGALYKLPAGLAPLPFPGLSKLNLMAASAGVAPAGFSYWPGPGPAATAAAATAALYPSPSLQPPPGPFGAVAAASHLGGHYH
In short: (§1)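 Yeast served to express human transcription factors as GST fusions, which were then captured on glutathione beads and labelled with DNA barcodes. Pooled with a tag-only sample, they were incubated with 200 nmole of a 16-mer random double-stranded DNA library for 30 min at room temperature in Tris/NaCl/DTT/glycerol buffer, washed, crosslinked with 0.1% formaldehyde, ligated by proximity, amplified by PCR and sequenced. Dividing each hexamer's read frequency for a factor by its frequency for the tag-only sample gives the binding signal.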

ETV5 = ETV5 (Homo sapiens, UniProt P41161 1-510); settings: protein: recombinant; tags: N-terminal GST; dsDNA, one strand shown
Chain of ETV5 (P41161 whole entry): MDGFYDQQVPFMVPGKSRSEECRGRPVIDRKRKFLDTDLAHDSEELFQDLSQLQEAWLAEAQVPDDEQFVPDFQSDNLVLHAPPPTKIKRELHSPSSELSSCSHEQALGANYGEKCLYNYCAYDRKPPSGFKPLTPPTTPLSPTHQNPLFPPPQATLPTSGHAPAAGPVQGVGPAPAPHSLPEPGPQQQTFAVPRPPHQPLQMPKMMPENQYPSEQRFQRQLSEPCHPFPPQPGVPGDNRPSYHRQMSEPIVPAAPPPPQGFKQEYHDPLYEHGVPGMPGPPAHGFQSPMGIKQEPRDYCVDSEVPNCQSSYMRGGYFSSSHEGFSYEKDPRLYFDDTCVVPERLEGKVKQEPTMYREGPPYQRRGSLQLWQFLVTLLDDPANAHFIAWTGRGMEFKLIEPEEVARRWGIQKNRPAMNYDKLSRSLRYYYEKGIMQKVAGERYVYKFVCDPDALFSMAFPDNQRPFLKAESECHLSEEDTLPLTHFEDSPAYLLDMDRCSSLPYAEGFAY
In short: as §1

HSF1 = HSF1 (Homo sapiens, UniProt Q00613 1-529); settings: protein: recombinant; tags: N-terminal GST; chain copies: 3; dsDNA, one strand shown
Chain of HSF1 (Q00613 whole entry): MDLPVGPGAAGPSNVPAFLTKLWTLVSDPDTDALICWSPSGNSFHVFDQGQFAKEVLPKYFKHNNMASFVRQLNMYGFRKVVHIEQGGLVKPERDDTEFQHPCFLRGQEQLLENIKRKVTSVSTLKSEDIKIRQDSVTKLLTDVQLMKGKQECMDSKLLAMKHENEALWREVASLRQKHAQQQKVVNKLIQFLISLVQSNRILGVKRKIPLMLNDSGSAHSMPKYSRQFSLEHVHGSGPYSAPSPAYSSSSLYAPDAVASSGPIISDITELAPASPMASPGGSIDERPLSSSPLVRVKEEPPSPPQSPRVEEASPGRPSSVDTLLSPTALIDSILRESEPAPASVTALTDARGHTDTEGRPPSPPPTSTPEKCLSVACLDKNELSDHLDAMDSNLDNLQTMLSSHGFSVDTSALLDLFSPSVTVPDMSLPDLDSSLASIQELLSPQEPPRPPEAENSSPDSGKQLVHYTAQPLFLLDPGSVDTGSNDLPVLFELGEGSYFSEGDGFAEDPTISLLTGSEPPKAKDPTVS
In short: as §1

SPIC = target: T2, SPIC (Homo sapiens, UniProt Q8N5J4 1-248); settings: protein: recombinant; tags: N-terminal GST; dsDNA, one strand shown
T2 sequence: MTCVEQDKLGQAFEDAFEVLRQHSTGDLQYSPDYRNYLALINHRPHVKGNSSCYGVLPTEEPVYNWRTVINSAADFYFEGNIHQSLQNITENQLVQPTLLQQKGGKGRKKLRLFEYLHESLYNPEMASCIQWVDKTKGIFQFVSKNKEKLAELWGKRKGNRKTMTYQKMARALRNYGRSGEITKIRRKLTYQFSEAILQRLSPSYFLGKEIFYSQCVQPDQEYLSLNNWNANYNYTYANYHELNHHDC
In short: as §1

ELF4 = ELF4 (Homo sapiens, UniProt Q99607 1-663); settings: protein: recombinant; tags: N-terminal GST; dsDNA, one strand shown
Chain of ELF4 (Q99607 whole entry): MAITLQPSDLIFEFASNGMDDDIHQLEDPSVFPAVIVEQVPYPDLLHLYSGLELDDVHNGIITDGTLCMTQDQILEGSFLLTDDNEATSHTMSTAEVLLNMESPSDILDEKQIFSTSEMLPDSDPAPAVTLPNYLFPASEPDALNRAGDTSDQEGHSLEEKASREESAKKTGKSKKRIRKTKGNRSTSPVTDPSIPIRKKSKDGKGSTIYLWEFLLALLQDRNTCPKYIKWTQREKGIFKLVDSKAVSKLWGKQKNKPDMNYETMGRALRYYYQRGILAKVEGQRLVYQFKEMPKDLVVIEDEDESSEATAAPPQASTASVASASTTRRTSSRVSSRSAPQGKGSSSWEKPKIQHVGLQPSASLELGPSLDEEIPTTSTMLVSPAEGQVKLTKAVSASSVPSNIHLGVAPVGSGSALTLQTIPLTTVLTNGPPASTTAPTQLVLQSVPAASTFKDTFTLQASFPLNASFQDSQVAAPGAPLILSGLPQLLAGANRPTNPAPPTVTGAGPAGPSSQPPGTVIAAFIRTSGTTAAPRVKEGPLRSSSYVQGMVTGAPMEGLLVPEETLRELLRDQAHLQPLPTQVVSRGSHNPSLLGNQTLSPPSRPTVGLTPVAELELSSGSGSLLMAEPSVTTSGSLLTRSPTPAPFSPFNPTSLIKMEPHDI
In short: as §1

ELK4 = target: T3, ELK4 (Homo sapiens, UniProt P28324-2 1-405); settings: protein: recombinant; tags: N-terminal GST; dsDNA, one strand shown
T3 sequence: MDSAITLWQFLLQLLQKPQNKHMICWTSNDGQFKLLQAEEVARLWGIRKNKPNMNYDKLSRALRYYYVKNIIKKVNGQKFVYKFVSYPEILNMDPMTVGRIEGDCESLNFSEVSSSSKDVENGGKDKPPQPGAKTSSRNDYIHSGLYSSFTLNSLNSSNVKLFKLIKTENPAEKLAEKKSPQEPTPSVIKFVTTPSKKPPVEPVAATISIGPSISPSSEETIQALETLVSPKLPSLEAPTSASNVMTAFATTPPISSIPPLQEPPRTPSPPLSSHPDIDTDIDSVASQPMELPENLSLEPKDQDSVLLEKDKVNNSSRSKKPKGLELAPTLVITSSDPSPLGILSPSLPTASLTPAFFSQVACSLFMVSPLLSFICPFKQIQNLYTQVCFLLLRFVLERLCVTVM
In short: as §1

ETV2 = target: T4, ETV2 (Homo sapiens, UniProt O00321 1-342); settings: protein: recombinant; tags: N-terminal GST; dsDNA, one strand shown
T4 sequence: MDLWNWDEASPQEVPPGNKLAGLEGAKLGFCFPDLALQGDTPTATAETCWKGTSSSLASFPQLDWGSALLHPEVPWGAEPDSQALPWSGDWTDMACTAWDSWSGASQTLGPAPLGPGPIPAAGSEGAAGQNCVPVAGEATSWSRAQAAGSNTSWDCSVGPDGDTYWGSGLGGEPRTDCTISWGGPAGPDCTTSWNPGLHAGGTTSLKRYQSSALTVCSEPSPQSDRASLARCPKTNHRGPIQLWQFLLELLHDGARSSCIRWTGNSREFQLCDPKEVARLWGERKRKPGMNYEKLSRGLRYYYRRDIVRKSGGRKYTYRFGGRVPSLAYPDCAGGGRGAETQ
In short: as §1

ELF3 = target: T5, ELF3 (Homo sapiens, UniProt P78545 1-371); settings: protein: recombinant; tags: N-terminal GST; dsDNA, one strand shown
T5 sequence: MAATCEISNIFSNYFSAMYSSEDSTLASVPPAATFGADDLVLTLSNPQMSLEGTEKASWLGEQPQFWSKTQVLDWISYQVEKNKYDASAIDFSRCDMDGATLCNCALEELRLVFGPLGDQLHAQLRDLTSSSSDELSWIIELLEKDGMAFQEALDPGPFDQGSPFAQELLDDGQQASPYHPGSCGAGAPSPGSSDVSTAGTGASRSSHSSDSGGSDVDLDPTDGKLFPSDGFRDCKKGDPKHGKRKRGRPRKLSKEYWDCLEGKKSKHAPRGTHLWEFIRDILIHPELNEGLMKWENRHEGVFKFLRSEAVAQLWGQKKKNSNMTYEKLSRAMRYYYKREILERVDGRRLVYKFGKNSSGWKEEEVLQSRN
In short: as §1

CRX = CRX (Homo sapiens, UniProt O43186 1-299); settings: protein: recombinant; tags: N-terminal GST; dsDNA, one strand shown
Chain of CRX (O43186 whole entry): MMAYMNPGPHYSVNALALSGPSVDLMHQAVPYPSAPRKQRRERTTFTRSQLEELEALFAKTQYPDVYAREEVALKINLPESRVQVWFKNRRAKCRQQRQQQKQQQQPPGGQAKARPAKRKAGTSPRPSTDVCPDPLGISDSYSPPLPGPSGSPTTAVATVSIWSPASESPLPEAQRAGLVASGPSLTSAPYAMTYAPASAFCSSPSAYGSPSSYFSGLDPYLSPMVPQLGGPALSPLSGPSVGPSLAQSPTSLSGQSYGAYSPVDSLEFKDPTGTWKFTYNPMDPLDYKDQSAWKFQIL
In short: as §1

ETV1 = ETV1 (Homo sapiens, UniProt P50549 1-477); settings: protein: recombinant; tags: N-terminal GST; dsDNA, one strand shown
Chain of ETV1 (P50549 whole entry): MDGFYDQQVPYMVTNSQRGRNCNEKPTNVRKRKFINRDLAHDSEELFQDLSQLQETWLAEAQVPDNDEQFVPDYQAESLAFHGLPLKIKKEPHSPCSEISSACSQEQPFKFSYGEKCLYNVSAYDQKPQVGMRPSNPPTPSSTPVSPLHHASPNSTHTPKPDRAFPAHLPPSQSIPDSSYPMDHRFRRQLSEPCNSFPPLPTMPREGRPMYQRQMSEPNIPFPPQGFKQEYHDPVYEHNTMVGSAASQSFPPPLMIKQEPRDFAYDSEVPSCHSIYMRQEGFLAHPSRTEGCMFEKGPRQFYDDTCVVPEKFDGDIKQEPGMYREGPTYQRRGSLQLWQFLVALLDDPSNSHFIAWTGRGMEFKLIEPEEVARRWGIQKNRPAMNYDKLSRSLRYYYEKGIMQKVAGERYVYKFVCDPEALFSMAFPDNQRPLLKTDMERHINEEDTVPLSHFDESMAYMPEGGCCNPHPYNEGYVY
In short: as §1

**Q.** With AGATTC as the sequence, how does the binding signal (FEV) read?
**A.** 1.13 fold enrichment (6-mer frequency, TF over GST control)

**Q.** What about the binding signal (ETV5) of the same sequence?
**A.** 1.07 fold enrichment (6-mer frequency, TF over GST control)

**Q.** What about the binding signal (HSF1) of the same sequence?
**A.** 2 fold enrichment (6-mer frequency, TF over GST control)

**Q.** What about the binding signal (SPIC) of the same sequence?
**A.** 1.24 fold enrichment (6-mer frequency, TF over GST control)

**Q.** What about the binding signal (ELF4) of the same sequence?
**A.** 1.16 fold enrichment (6-mer frequency, TF over GST control)

**Q.** And the binding signal (ELK4)?
**A.** 1.18 fold enrichment (6-mer frequency, TF over GST control)

**Q.** And the binding signal (ETV2)?
**A.** 1.32 fold enrichment (6-mer frequency, TF over GST control)

**Q.** What about the binding signal (ELF3) of the same sequence?
**A.** 1.11 fold enrichment (6-mer frequency, TF over GST control)

**Q.** What about the binding signal (CRX) of the same sequence?
**A.** 1.41 fold enrichment (6-mer frequency, TF over GST control)

**Q.** And the binding signal (ETV1)?
**A.** 1.22 fold enrichment (6-mer frequency, TF over GST control)
